These entries were drawn from the full list.
aSyn UTR act – Activators via SNCA 5'UTR binding, MLPCN | alpha-synuclein 5'UTR reporter, activators screen | activity score, % (tested at 7.5 µM), hits read low | hit rate 7.1% among 300,000 | AID 1814; in the data active means activity score below about -60%
Active calls of the source: *.

SMILES | aSyn UTR act
COCCNc1oc(-c2ccc(Cl)cc2)nc1C#N | -162*
CCCc1cc(C(=O)Nc2ccc(F)cc2F)no1 | -116*
CCC(SC1=Nc2ccccc2C2=NC(CC(C)C)C(=O)N12)C(=O)Nc1ccc2c(c1)OCO2 (stereo unspecified) | -64*
O=C(Nc1cccc2c1CCCC2)c1cc([N+](=O)[O-])ccc1Cl | -79*
CCOCCCNC(=O)C1CCN(Cc2ccc(OCc3ccccc3)c(OC)c2)CC1 | -117*
CCCCCc1ccc(-c2cn(Cc3ccc(C)cc3)nn2)cc1 | -99*
Nc1ccc(-c2nc3c(Cl)cc(N)cc3[nH]2)cc1 | 85
CSc1nc(N)nc(SCC(=O)OC(C)C)c1C#N | -82*
O=C(COC(=O)c1ccccc1[N+](=O)[O-])c1ccc2c(c1)OCO2 | -187*
Cc1cc(C)cc(NC(=O)c2sc3nc(C)cc(C)c3c2N)c1 | -136*
COc1ccc(-c2noc(CN(C)Cc3ccccc3)n2)c(OC)c1OC | -68*
O=C(N/N=C/c1ccc([N+](=O)[O-])cc1)c1cccs1 | -118*
O=C(C#Cc1ccccc1)NCc1ccccc1F | -70*
O=C(/C=C/c1ccc(Cl)cc1Cl)NC(=S)Nc1ccc(CN2CCOCC2)cc1 | -71*
Cc1cc(/C=C2\SC(N)=NC2=O)c(C)n1-c1ccccc1 | -112*
O=C(Nc1ncc([N+](=O)[O-])s1)c1ccccc1Br | -126*
COc1ccc(-c2n(CC(=O)OC3CC(C)CCC3C(C)C)c3ccccc3[n+]2C)cc1 (stereo unspecified) | 101
Cc1ccc2cc(/C=N/Nc3nc4ccccc4[nH]3)c(Cl)nc2c1 | -111*
CN1CCN(C(=O)/C=C/c2ccc([N+](=O)[O-])o2)CC1 | -83*
COc1cc(/C=N/NC(=O)c2cc(-c3cccn3C)n[nH]2)cc(OC)c1OC | -71*
CC(C)c1ccc(/C=C2\SC(=O)N(CC(=O)NCCCn3ccnc3)C2=O)cc1 | -110*
CC(C)c1ccc(NC(=O)c2ccccc2NC(=O)C2CCCCC2C(=O)O)cc1 (stereo unspecified) | -121*
O=C(c1ccc(-c2nc3ccccc3s2)s1)N1CCOCC1 | 100
COc1cc(OC)cc(-c2nc(-c3ccccc3)no2)c1 | -140*
COc1cccc(NC(=S)NCc2cccs2)c1 | -72*
SMILES | aSyn UTR act
O=C(Nc1ccc(N2CCOCC2)cc1)c1cnsn1 | 106
Cc1ccc(NC2(C#N)C(=O)Nc3ccccc32)cc1C (stereo unspecified) | -89*
O=C(Nc1nc(-c2nc3ccccc3s2)cs1)C1COc2ccccc2O1 (stereo unspecified) | -136*
CCNc1nc(-c2ccc(Cl)cc2)cs1 | -169*
Cc1ccc(/C=N/NC(=S)N2CCOCC2)cc1 | -85*
O=C(CN1CCN(CCN2C(=O)c3cccc4cccc(c34)C2=O)CC1)c1ccc(F)cc1 | -65*
C/C(=N/NC(=O)c1cc(C2CC2)[nH]n1)c1cccs1 | 84
CCOC(=O)c1[nH]c2c(c1C)C(=O)CC(c1ccc(F)cc1)C2 (stereo unspecified) | 59
Cc1cccc(CSc2cn(CC(=O)N3CCOCC3)c3ccccc23)c1 | -130*
COc1ccc(C(=O)Nc2ccc(N3CCN(C)CC3)cc2)cc1 | -165*
O=C(Cn1cc(C(=O)C2CC2)c2ccccc21)NCc1ccccc1 | -81*
c1csc(C2=NNC(=NC3CCCCC3)SC2)c1 | -165*
Brc1ccc(-c2csc(N3CCC(c4ccccc4)C3)n2)cc1 (stereo unspecified) | -86*
CC(=O)c1ccc(-c2nnc(CCC(=O)N3CCCC(C(=O)CC(C)C)C3)o2)s1 (stereo unspecified) | -157*
O=C(Nc1cccnc1Cl)c1cc(-c2ccc(F)cc2)on1 | -74*
COc1ccc(NC(=O)Nc2nnc(C(C)(C)C)s2)cc1 | -67*
COCCc1nc2ccc(C(=O)N(C)Cc3cccc(-n4cccn4)c3)cc2o1 | -75*
Cc1[nH]nc2c1C(c1ccc(-c3ccc(Cl)cc3)o1)C(C#N)=C(N)O2 (stereo unspecified) | -63*
c1csc(C2Nc3ccccc3-c3nc4ccccc4n32)c1 (stereo unspecified) | -83*
CC1=CCC(C(=O)O)C(C(=O)Nc2ccc(-c3nc4ccc(C)cc4s3)cc2)C1 (stereo unspecified) | -131*
O=C(NC1CCOC1)c1cc(COc2cccc(C(F)(F)F)c2)on1 (stereo unspecified) | -67*
COc1ccc(-c2nc3ccc([N+](=O)[O-])cc3[nH]2)cc1 | -63*
CCOc1ccc(N(CC(=O)Nc2ccccc2OCC)S(=O)(=O)c2c(C)noc2C)cc1 | 95
CCOC(=O)Nc1nnc(-c2cccc(OC)c2)s1 | -83*
Cc1ccc(N=C2NC(=O)/C(=C/c3cccn3C)S2)cc1 | -80*
SMILES | aSyn UTR act
O=C(Nc1ccc(C(F)(F)F)cc1)c1ccccc1Br | -82*
O=C(Nc1ccccc1O)c1ccc(C(=O)c2ccccc2)o1 | -96*
O=C(c1cc(-c2cccc(Cl)c2)on1)N1CCCCCC1 | -175*
COc1ccc(-c2cn(Cc3ccc(C)cc3)nn2)cc1 | -108*
COc1cc(CNc2ccccc2SC)ccc1O | -72*
CCC(=O)Nc1nc2cc(OC)ccc2s1 | -107*
O=C(N/N=C/c1ccccc1)c1n[nH]c2c1CCCC2 | -88*
COc1cccc(NC(=O)Nc2cc(C)ccc2F)c1 | -73*
Cc1ccccc1/C=N/NC(=O)c1sccc1C | -176*
CN(C)c1ccc(/C=C/C(=O)c2ccccc2)cc1[N+](=O)[O-] | -195*
CCCCCCOC(=O)c1ccc(OC(=O)c2cccnc2)cc1 | -101*
C#CC[N+](C)(C)CCCCCCCCCCCC | 77
CCOc1cc(CNc2ccc(N3CCCC3)cc2)cc(Cl)c1OC | -67*
Cc1ccc(C2CC(c3ccco3)=NN2S(C)(=O)=O)cc1 (stereo unspecified) | -63*
COc1ccc(-c2cc(=O)c3cc(O)ccc3o2)cc1 | -121*
O=C(Cc1ccccc1)N/N=C/c1cc(Br)c(Br)o1 | -68*
O=C(NCC1CCCO1)c1ccc([N+](=O)[O-])o1 (stereo unspecified) | -90*
O=C(COc1ccccc1[N+](=O)[O-])Nc1cccnc1 | -72*
O=C(N/N=C\c1ccc2c(c1)OCO2)c1ccco1 | -102*
Cc1ccc(OCCn2c(NC(=O)c3ccco3)nc3ccccc32)cc1 | 67
Cc1cc2sc3ccc(C#CC4(O)CCCCC4)cc3c(=O)c2cc1C | 102
O=C(Nc1ccc(Cl)c([N+](=O)[O-])c1)c1ccc2c(c1)OCCO2 | -133*
CN(C)CC/C=C1/c2ccccc2CS(=O)(=O)c2ccccc21 | -74*
C=CC(=O)N=c1sc2ccccc2n1-c1ccccc1 | 70
COc1cccc(-c2nnc3sc(-c4ccco4)nn23)c1 | -95*
SMILES | aSyn UTR act
O=C(Nc1ccc2c(c1)OCCO2)c1ccccn1 | 88
Cc1cccc(NC(=S)NNC(=O)c2ccccc2Br)c1 | -129*
O=C(Oc1ccc2cc(Br)ccc2c1)N1CCCCCC1 | -169*
c1cncc(-c2nc3ccccc3s2)c1 | -148*
CN1CCN(c2ccc(NC(=O)c3ccc4ccccc4c3)cc2)CC1 | 85
Cc1ccc2c(c1)sc[n+]2Cc1ccccc1 | -256*
COc1ccc(C(=O)Nc2ccccc2C(=O)Nc2ccncc2)cc1 | -105*
CCc1ccc(NC(=O)c2n[nH]c(=O)c3ccccc23)cc1 | -84*
C=CCNC(=O)CCc1nnc(C2(c3ccc(Cl)cc3)CCC2)o1 | -120*
Cn1cc(C(=O)N/N=C/C(Br)=C\c2ccccc2)ccc1=O | -83*
